The values below come from PubChem BioAssay (EPA / NIEHS).

Each structure is given as a SMILES string. The source made the active and inactive calls. The calls were made as follows: active = hit-call score of the fitted dose curve at least 0.9, where 1 is the maximum; inconclusive = response in the unintended direction; inactive = score below 0.9.

Chain of Peroxisome proliferator-activated receptor gamma (Homo sapiens) (P37231 whole entry, looked up, the tested form may be a part): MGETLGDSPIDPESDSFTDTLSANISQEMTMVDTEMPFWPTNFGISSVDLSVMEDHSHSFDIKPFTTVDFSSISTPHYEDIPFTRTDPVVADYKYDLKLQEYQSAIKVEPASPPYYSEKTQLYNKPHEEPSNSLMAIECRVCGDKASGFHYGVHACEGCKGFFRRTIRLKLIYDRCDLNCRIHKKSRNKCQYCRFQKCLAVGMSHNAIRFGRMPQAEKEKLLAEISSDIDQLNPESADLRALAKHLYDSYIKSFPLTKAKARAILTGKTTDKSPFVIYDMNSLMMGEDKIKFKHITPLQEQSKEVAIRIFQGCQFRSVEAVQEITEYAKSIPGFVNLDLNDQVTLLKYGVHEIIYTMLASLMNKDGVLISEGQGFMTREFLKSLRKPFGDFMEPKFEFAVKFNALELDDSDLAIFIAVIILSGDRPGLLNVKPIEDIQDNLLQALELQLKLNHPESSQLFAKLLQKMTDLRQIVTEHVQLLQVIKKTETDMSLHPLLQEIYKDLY

The experiment concerns the target Peroxisome proliferator-activated receptor gamma (Homo sapiens) (UniProt P37231). The experiment can be described thus: OT_PPARg_PPARgSRC1_1440: Odyssey Thera (OT) 24-hour Protein-Complementation Assay for Peroxisome Proliferator-activated Receptor Gamma/ SRC-1 Co-activator (AID 2283388).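 Also: nuclear to cytoplasmic ratio of reconstituted Venus YFP fluorescence in fixed imaged cells.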 The procedure:
OT_PPARg_PPARgSRC1_1440 is a cell-based assay that uses HEK293T, a human kidney cell line, with measurements taken at 24 hours after chemical dosing in a 384-well plate.OT_PPARg_PPARgSRC1_1440 is one of one assay component(s) measured or calculated from the OT_PPARg_PPARgSRC1_1440 assay. It is designed to make measurements of protein fragment complementation, a form of binding reporter, as detected with fluorescence intensity signals by Protein-fragment Complementation technology.Data from the assay component OT_PPARg_PPARgSRC1_1440 was analyzed into 1 assay endpoint. This assay endpoint, OT_PPARg_PPARgSRC1_1440, was analyzed in the positive analysis fitting direction relative to DMSO as the negative control and baseline of activity. Using a type of binding reporter, measures of receptor for gain-of-signal activity can be used to understand the binding at the pathway-level as they relate to the gene PPARG. Furthermore, this assay endpoint can be referred to as a primary readout, because the performed assay has only produced 1 assay endpoint. To generalize the intended target to other relatable targets, this assay endpoint is annotated to the nuclear receptor intended target family, where the subfamily is non-steroidal.
The OT PPARg/SRC-1 assay assessed receptor-chemical interactions using a rapidly maturing, intensely fluorescent mutant of YFP known as Venus, rationally dissected into two separate fragments. The fragments were obtained as follows: first, fragments coding for YFP1 and YFP2 (corresponding to amino acid residues 1-158 and 159-239 of the full length YFP, respectively) were generated by oligonucleotide synthesis (Blue Heron Biotechnology), and then PCR mutagenesis was used to generate the mutant fragments IFP1 and IFP2. Fusion constructs were transfected into HEK293T cells with a (Gly4Ser)2 linker between the PPARg/SRC-1 and YFP fragment genes to facilitate complementation when interacting proteins bring fragments into close proximity. The construct is transiently transfected in HEK293T cells 48 hours prior to treatment with test compounds. Cells are seeded into optical quality 384-well poly-D-lysine coated plates in MEM alpha medium (Invitrogen) supplemented with 10 percent FBS (Gemini Bio-Products) 1 percent penicillin and 1 percent streptomycin, and grown in 37C incubator equilibrated to 5 percent CO2. Cells are allowed to adhere for 24 hours prior to treatment with compounds of interest or controls for 24 hours. Cells are fixed in 4 percent formaldehyde and stained with Draq5 (BioStatus) to identify cells and subcellular compartment boundaries prior to signal detection. 8 Images per well were acquired on an Evotec Opera at 2 wavelengths (488 and 635nm), and the ratio of fluorescence in the nucleus relative to fluorescence in the cytoplasm (N/C Ratio) in the 488nm channel was calculated for a minimum of 350 cells per image.
Consider `CC1=NN(c2cc(Cl)c(S(=O)(=O)O)cc2Cl)C(=O)C1N=Nc1ccc(S(=O)(=O)O)cc1` (stereo unspecified), for which the outcome was inactive.
On to `Nc1ccc(S(=O)(=O)Nc2cnc3ccccc3n2)cc1`, for which the call was inactive.
To `O=C(c1ccccc1)c1ccccc1O` belongs “inactive”; to `Cc1cc(C)c(S(=O)(=O)O)cc1N=Nc1cc(S(=O)(=O)O)c2ccccc2c1O`, “inactive”.
Under `CCO[Si](CCCN)(OCC)OCC` stands “inactive”; under `O=C(CC(C(=O)OC1CCCCC1)S(=O)(=O)O)OC1CCCCC1` (stereo unspecified), “inactive”; under `Cc1cccnc1`, “inactive”.
As for `CO[Si](CCCNCCN)(OC)OC`, the outcome was inactive.
Turning to `C=C1CC[C@H]2C[C@@H]1C2(C)C`, the result was inactive.
For the molecule `O=C(Oc1ccccc1)c1ccccc1`, the result was inactive.
Turning to `O=C(OCc1ccccc1)c1ccccc1`, the result was inactive.
To `C[Si](C)(C)O[Si](C)(C)O[Si](C)(C)C` belongs “inactive”; to `CC[N+](CC)(CC(=O)Nc1c(C)cccc1C)Cc1ccccc1` (tested in a mixture with another compound), “inactive”; to `Sc1nc2ccccc2s1`, “inactive”.
To `Cc1cc(O)cc(C)c1Cl` belongs “inactive”; to `CCOC(=O)c1ccccc1`, “inactive”; to `CC[N+](CC)(CC(=O)Nc1c(C)cccc1C)Cc1ccccc1`, “inactive”.
In the case of `F[B-](F)(F)F`, the result was inactive.
As for `CCCCOC(=O)COc1ccc(Cl)cc1Cl`, the outcome was inactive.
For the molecule `CCCCCC[C@@H](O)C/C=C\CCCCCCCC(=O)O`, the result was inactive.
On to `CCCCCCC1CCC(=O)O1` (stereo unspecified), for which the result was inactive.
